Measurements taken from PubChem BioAssay AID1159580 (chemical genetic matrix, 2015).
“And” between values parts separate entries of the source, which are not always exact repeats. Equal entries are not always repeated. Screen size: about 5,500 compounds; about 2,000 (36%) were called active. About 18% were inconclusive and are not listed. Cut-off read from the data, not from the text of the source: active = normalized growth mostly below about 0.91 (no sharp cut-off); inconclusive = no clear call, values can overlap the other calls; inactive = mostly above about 0.92. The list shows a part of the results.

Assay: chemical genetic growth profiling, strain panel (AID 1159580);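 note: tested at 20 µM; growth read once vehicle control cultures reached saturation at 30 °C; 1 = growth at the plate median or of vehicle wells; lower values mean less growth of the strain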
Conditions: S. cerevisiae deletion strains, growth OD

Measured: normalized growth

CC(C)c1ccc2c(c1)CCC1C(C)(C(N)=O)CCCC21C (stereo unspecified)
inactive: locus YAL013W, strain DEP1, stronger effect = lower value 0.923 | locus YAL021C, strain ccr4, stronger effect = lower value 1.01 | locus YAL026C, strain drs2, stronger effect = lower value 0.916 | locus YAL030W, strain snc1, stronger effect = lower value 0.966 | locus YBL061C, strain skt5, stronger effect = lower value 0.951 | locus YBR009C, strain hhf1, stronger effect = lower value 0.947 | locus YBR021W, strain FUR4, stronger effect = lower value 1.02 | locus YBR023C, strain chs3, stronger effect = lower value 0.916 | locus YBR171W, strain sec66, stronger effect = lower value 0.952 | locus YBR229C, strain ROT2, stronger effect = lower value 0.983 | locus YBR231C, strain swc5, stronger effect = lower value 0.993 | locus YBR279W, strain paf1, stronger effect = lower value 0.992 | locus YCL011C, strain gbp2, stronger effect = lower value 0.941 | locus YCL016C, strain dcc1, stronger effect = lower value 0.94 | locus YCL029C, strain bik1, stronger effect = lower value 0.969 | locus YCL061C, strain MRC1, stronger effect = lower value 0.953 | locus YCL069W, strain vba3, stronger effect = lower value 0.969 | locus YCR088W, strain abp1, stronger effect = lower value 0.958 | locus YDL005C, strain med2, stronger effect = lower value 0.954 | locus YDL035C, strain GPR1, stronger effect = lower value 0.88 | locus YDL040C, strain nat1, stronger effect = lower value 0.976 | locus YDL101C, strain DUN1, stronger effect = lower value 0.946 | locus YDL134C, strain PPH21, stronger effect = lower value 0.898 | locus YDL185W, strain tfp1, stronger effect = lower value 0.991 | locus YDR001C, strain nth1, stronger effect = lower value 0.948 | locus YDR069C, strain doa4, stronger effect = lower value 0.989 | locus YDR101C, strain arx1, stronger effect = lower value 0.937 | locus YDR159W, strain sac3, stronger effect = lower value 0.895 | locus YDR162C, strain NBP2, stronger effect = lower value 0.872 | locus YDR195W, strain ref2 0.922 | locus YDR297W, strain sur2, stronger effect = lower value 0.968 | locus YDR318W, strain mcm21, stronger effect = lower value 0.931 | locus YDR334W, strain swr1, stronger effect = lower value 0.965 | locus YDR335W, strain msn5, stronger effect = lower value 0.976 | locus YDR388W, stronger effect = lower value 0.972 | locus YDR502C, strain sam2, stronger effect = lower value 0.926 | locus YEL003W, strain gim4, stronger effect = lower value 0.971 | locus YEL037C, strain rad23, stronger effect = lower value 0.973 | locus YEL061C, strain CIN8 (second series), stronger effect = lower value 0.96 | locus YEL061C, strain CIN8, stronger effect = lower value 0.962 | locus YER015W, strain faa2, stronger effect = lower value 0.982 | locus YER016W, strain bim1, stronger effect = lower value 0.967 | locus YER110C, stronger effect = lower value 0.995 | locus YER111C, strain swi4, stronger effect = lower value 0.936 | locus YER155C, strain BEM2 (second series), stronger effect = lower value 0.955 | locus YFR010W, strain ubp6, stronger effect = lower value 0.957 | locus YGL078C, strain dbp3, stronger effect = lower value 0.964 | locus YGL167C, strain pmr1, stronger effect = lower value 0.945 | locus YGL173C, strain kem1, stronger effect = lower value 0.951 | locus YGL227W, strain vid30, stronger effect = lower value 0.965 | locus YGL240W, strain doc1, stronger effect = lower value 0.963 | locus YGL248W, strain PDE1, stronger effect = lower value 0.926 | locus YGL253W, strain hxk2, stronger effect = lower value 0.951 | locus YGR135W, strain pre9, stronger effect = lower value 0.932 | locus YGR252W, strain gcn5, stronger effect = lower value 0.857 | locus YHR013C, strain ard1, stronger effect = lower value 1.09 | locus YHR027C, strain rpn1, stronger effect = lower value 0.979 | locus YHR079C, strain IRE1 (second series), stronger effect = lower value 0.974 | locus YHR094C, strain hxt1, stronger effect = lower value 1 | locus YHR129C, strain ARP1, stronger effect = lower value 0.941 | locus YHR200W, strain rpn10, stronger effect = lower value 0.945 | locus YIL066C, strain RNR3, stronger effect = lower value 0.902 | locus YIL073C, strain SPO22, stronger effect = lower value 0.833 | locus YIL125W, strain kgd1, stronger effect = lower value 0.939 | locus YIR030C, strain dcg1, stronger effect = lower value 0.97 | locus YJL092W, strain hpr5, stronger effect = lower value 0.956 | locus YJL095W, strain BCK1 (second series), stronger effect = lower value 0.966 | locus YJL115W, strain asf1, stronger effect = lower value 0.976 | locus YJL129C, strain trk1, stronger effect = lower value 0.905 | locus YJL134W, strain LCB3, stronger effect = lower value 0.983 | locus YJL154C, strain vps35, stronger effect = lower value 0.961 | locus YJL164C, strain tpk1, stronger effect = lower value 0.941 | locus YJL166W, strain qcr8, stronger effect = lower value 0.965 | locus YJL168C, strain set2, stronger effect = lower value 0.993 | locus YJL187C, strain SWE1 (second series), stronger effect = lower value 0.924 | locus YJL187C, strain SWE1, stronger effect = lower value 0.968 | locus YJR043C, strain POL32, stronger effect = lower value 0.941 | locus YJR066W, strain TOR1, stronger effect = lower value 0.936 | locus YKL068W, stronger effect = lower value 0.965 | locus YKL085W, strain MDH1 (second series), stronger effect = lower value 0.944 | locus YKL085W, strain MDH1, stronger effect = lower value 0.944 | locus YKL160W, strain elf1, stronger effect = lower value 0.952 | locus YKL190W, strain CNB1, stronger effect = lower value 0.969 | locus YKR026C, strain gcn3, stronger effect = lower value 0.969 | locus YKR091W, strain srl3, stronger effect = lower value 0.963 | locus YLL001W, strain dnm1, stronger effect = lower value 0.926 | locus YLL026W, stronger effect = lower value 0.976 | locus YLL041C, strain sdh2, stronger effect = lower value 0.96 | locus YLR027C, strain aat2, stronger effect = lower value 0.979 | locus YLR058C, strain SHM2, stronger effect = lower value 0.949 | locus YLR102C, strain apc9, stronger effect = lower value 0.986 | locus YLR221C, strain rsa3, stronger effect = lower value 0.916 | locus YLR258W, strain gsy2, stronger effect = lower value 0.966 | locus YLR268W, strain sec22, stronger effect = lower value 0.917 | locus YLR320W, strain mms22, stronger effect = lower value 0.911 | locus YLR342W, strain FKS1, stronger effect = lower value 0.946 | locus YLR357W, strain rsc2, stronger effect = lower value 0.952 | locus YLR370C, strain arc18, stronger effect = lower value 0.952 | locus YLR384C, strain iki3, stronger effect = lower value 0.954 | locus YML016C, strain PPZ1, stronger effect = lower value 0.977 | locus YML032C, strain rad52, stronger effect = lower value 0.954 | locus YML120C, strain ndi1, stronger effect = lower value 0.939 | locus YML124C, strain tub3, stronger effect = lower value 0.972 | locus YMR058W, strain fet3, stronger effect = lower value 0.958 | locus YMR078C, strain ctf18, stronger effect = lower value 0.984 | locus YMR125W, strain sto1, stronger effect = lower value 0.954 | locus YMR129W, stronger effect = lower value 0.952 | locus YMR205C, strain PFK2, stronger effect = lower value 0.894 | locus YMR223W, strain ubp8, stronger effect = lower value 0.929 | locus YMR231W, strain pep5, stronger effect = lower value 0.98 | locus YMR263W, strain SAP30, stronger effect = lower value 0.943 | locus YNL067W, strain RPL9B, stronger effect = lower value 0.935 | locus YNL128W, strain TEP1, stronger effect = lower value 0.925 | locus YNL183C, strain NPR1, stronger effect = lower value 0.9 | locus YNL209W, strain ssb2, stronger effect = lower value 0.974 | locus YNL248C, strain rpa49, stronger effect = lower value 0.942 | locus YNL250W, strain rad50, stronger effect = lower value 0.97 | locus YNL271C, strain bni1, stronger effect = lower value 0.951 | locus YNL307C, strain MCK1, stronger effect = lower value 0.942 | locus YNL322C, strain KRE1 (second series), stronger effect = lower value 0.937 | locus YNR049C, strain mso1, stronger effect = lower value 0.969 | locus YOL012C, strain htz1 1.06 | locus YOL147C, strain pex11, stronger effect = lower value 0.965 | locus YOR001W, strain rrp6, stronger effect = lower value 0.973 | locus YOR069W, strain VPS5, stronger effect = lower value 0.966 | locus YOR070C, strain gyp1, stronger effect = lower value 0.955 | locus YOR080W, strain dia2, stronger effect = lower value 0.964 | locus YOR083W, strain WHI5, stronger effect = lower value 0.917 | locus YOR106W, strain vam3, stronger effect = lower value 0.955 | locus YOR136W, strain idh2, stronger effect = lower value 0.962 | locus YOR144C, strain elg1, stronger effect = lower value 0.956 | locus YOR231W, strain MKK1, stronger effect = lower value 0.891 | locus YOR265W, strain rbl2, stronger effect = lower value 0.965 | locus YOR270C, strain vph1, stronger effect = lower value 0.984 | locus YOR290C, strain snf2, stronger effect = lower value 0.902 | locus YOR316C, strain cot1, stronger effect = lower value 0.983 | locus YPL078C, strain atp4, stronger effect = lower value 0.946 | locus YPL106C, strain sse1, stronger effect = lower value 0.93 | locus YPL240C, strain hsp82, stronger effect = lower value 0.966 | locus YPL241C, strain CIN2, stronger effect = lower value 0.98 | locus YPL256C, strain CLN2, stronger effect = lower value 0.838 | locus YPR119W, strain clb2, stronger effect = lower value 0.942 | locus YPR141C, strain kar3, stronger effect = lower value 0.968 | locus YPR163C, strain tif3, stronger effect = lower value 0.966 | locus YPR167C, strain met16, stronger effect = lower value 0.985 | strain wtn01, stronger effect = lower value 0.922
active: locus YDL074C, strain BRE1, stronger effect = lower value 0.76 | locus YDL192W, strain arf1, stronger effect = lower value 0.831 | locus YDR137W, strain rgp1, stronger effect = lower value 0.679 | locus YDR392W, strain spt3, stronger effect = lower value 0.627 | locus YER155C, strain BEM2, stronger effect = lower value 0.89 | locus YER167W, strain BCK2, stronger effect = lower value 0.898 | locus YGL086W, strain mad1, stronger effect = lower value 0.894 | locus YGR229C, strain SMI1, stronger effect = lower value 0.654 | locus YHR079C, strain IRE1, stronger effect = lower value 0.848 | locus YHR142W, strain chs7, stronger effect = lower value 0.801 | locus YKL009W, strain mrt4, stronger effect = lower value 0.856 | locus YKR001C, strain vps1, stronger effect = lower value 0.78 | locus YLR039C, strain RIC1, stronger effect = lower value 0.569 | locus YLR113W, strain HOG1, stronger effect = lower value 0.78 | locus YLR262C, strain YPT6 (second series), stronger effect = lower value 0.734 | locus YLR262C, strain YPT6, stronger effect = lower value 0.498 | locus YLR330W, strain CHS5, stronger effect = lower value 0.909 | locus YLR342W, strain FKS1 (second series), stronger effect = lower value 0.645 | locus YLR371W, strain rom2, stronger effect = lower value 0.671 | locus YLR418C, strain cdc73, stronger effect = lower value 0.76 | locus YMR307W, strain GAS1, stronger effect = lower value 0.418 | locus YNL071W, strain lat1, stronger effect = lower value 0.916 | locus YNL233W, strain BNI4, stronger effect = lower value 0.792 | locus YNL298W, strain CLA4, stronger effect = lower value 0.887 | locus YNR052C, strain pop2, stronger effect = lower value 0.847 | locus YOR061W, strain CKA2, stronger effect = lower value 0.885 | locus YOR184W, strain ser1, stronger effect = lower value 0.703 | locus YPL051W, strain arl3, stronger effect = lower value 0.915
0.815 (active) and 0.881 (inactive): locus YHR030C, strain SLT2, stronger effect = lower value
0.695 (active) and 0.911 (inactive): locus YJL095W, strain BCK1, stronger effect = lower value
